Holding throughout (test): DAPPL (digital affinity profiling via proximity ligation, sequencing); 10 mM Tris-HCl pH 7.5, 50 mM NaCl, 1 mM DTT, 4% glycerol, room temperature, 30 min; GST-TFs on glutathione beads, 16-mer random dsDNA library, 0.1% formaldehyde crosslink after washing; high values mean tight binding
One experiment concerns the target T1, FLI1 (Homo sapiens, UniProt Q01543 1-452).
T1 sequence: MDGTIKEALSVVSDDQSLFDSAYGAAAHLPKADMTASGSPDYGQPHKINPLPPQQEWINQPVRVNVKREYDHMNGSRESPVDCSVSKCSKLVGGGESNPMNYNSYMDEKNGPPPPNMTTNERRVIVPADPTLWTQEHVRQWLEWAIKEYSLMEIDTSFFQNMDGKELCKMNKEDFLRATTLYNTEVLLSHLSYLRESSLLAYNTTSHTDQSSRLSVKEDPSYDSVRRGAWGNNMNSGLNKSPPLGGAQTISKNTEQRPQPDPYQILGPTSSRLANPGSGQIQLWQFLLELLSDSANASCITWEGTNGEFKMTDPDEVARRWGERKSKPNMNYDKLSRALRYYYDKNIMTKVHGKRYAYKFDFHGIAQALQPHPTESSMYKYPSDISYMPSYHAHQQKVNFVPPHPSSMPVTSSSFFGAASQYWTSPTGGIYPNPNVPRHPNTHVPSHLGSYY
The settings on record: protein: recombinant; tags: N-terminal GST; dsDNA, one strand shown. An outline of the steps:
(§1)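 Pools were built from human transcription factors expressed in yeast as GST fusions, captured on glutathione beads and DNA-barcoded, along with a tag-only sample. Incubation with 200 nmole of a 16-mer random double-stranded DNA library lasted 30 min at room temperature in Tris/NaCl/DTT/glycerol buffer, and was followed by washing, 0.1% formaldehyde crosslinking, proximity ligation, PCR amplification and Illumina NextSeq500 sequencing. Binding signal is the quotient of each hexamer's read frequency for a factor and its frequency for the tag-only sample.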

Another experiment concerns the target T2, ELK1 (Homo sapiens, UniProt P19419 1-428).
T2 sequence: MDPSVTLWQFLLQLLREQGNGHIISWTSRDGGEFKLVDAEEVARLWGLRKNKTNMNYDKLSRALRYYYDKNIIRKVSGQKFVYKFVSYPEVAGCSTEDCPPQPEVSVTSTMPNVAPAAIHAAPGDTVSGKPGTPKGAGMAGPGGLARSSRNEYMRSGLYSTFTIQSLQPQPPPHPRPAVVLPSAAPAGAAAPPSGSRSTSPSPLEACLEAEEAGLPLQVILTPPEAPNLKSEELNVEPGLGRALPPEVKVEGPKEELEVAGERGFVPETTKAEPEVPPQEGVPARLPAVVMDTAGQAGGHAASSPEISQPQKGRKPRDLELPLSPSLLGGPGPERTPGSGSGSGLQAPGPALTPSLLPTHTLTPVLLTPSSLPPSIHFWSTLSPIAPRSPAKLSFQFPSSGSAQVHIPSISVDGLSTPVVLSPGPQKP
The settings on record: protein: recombinant; tags: N-terminal GST; dsDNA, one strand shown. An outline of the steps: as §1

A further experiment concerns the target T3, GABPA (Homo sapiens, UniProt Q06546 1-454).
T3 sequence: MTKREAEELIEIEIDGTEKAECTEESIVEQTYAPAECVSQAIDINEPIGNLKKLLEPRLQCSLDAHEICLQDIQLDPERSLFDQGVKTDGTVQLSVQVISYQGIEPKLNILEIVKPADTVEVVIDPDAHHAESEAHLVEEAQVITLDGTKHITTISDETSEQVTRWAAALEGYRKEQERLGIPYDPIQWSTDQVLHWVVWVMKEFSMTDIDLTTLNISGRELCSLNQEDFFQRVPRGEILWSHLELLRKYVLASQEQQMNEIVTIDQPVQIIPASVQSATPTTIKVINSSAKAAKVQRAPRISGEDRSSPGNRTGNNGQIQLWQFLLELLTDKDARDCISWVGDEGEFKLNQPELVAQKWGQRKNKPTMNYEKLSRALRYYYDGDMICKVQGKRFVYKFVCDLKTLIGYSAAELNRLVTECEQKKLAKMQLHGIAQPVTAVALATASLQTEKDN
The conditions noted are these: protein: recombinant; tags: N-terminal GST; dsDNA, one strand shown. An outline of the steps: as §1

A further experiment concerns the target T4, ERG (Homo sapiens, UniProt P11308 1-479).
T4 sequence: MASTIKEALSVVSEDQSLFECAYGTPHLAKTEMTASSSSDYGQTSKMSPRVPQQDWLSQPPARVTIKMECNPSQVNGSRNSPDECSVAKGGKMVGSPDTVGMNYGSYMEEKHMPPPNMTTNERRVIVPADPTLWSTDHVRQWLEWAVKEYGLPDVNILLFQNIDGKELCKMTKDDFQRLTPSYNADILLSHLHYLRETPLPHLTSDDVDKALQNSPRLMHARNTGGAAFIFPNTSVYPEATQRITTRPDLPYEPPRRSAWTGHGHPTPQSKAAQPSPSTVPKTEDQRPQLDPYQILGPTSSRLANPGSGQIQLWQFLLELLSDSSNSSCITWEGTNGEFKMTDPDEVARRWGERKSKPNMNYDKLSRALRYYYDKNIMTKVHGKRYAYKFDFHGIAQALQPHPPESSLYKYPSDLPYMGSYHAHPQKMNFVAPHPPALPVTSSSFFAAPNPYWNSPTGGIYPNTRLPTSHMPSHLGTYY
The conditions noted are these: protein: recombinant; tags: N-terminal GST; dsDNA, one strand shown. An outline of the steps: as §1

The next experiment has as its target ELF1 (Homo sapiens, UniProt P32519 1-619). The settings on record: protein: recombinant; tags: N-terminal GST; dsDNA, one strand shown. The gist of the method:
as §1

The next experiment concerns the target T5, EHF (Homo sapiens, UniProt Q9NZC4 1-300).
T5 sequence: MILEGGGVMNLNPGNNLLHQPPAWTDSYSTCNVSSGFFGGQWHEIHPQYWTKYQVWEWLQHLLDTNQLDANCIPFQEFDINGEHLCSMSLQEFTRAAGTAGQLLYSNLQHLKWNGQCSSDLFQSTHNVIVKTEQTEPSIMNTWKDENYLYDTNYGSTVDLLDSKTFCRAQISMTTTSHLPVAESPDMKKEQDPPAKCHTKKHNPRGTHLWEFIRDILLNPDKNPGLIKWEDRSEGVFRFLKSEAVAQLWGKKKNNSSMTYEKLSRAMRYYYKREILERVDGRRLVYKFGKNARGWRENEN
The settings on record: protein: recombinant; tags: N-terminal GST; dsDNA, one strand shown. The gist of the method:
as §1

A further experiment has as its target SPI1 (Homo sapiens, UniProt P17947 1-270). The settings on record: protein: recombinant; tags: N-terminal GST; dsDNA, one strand shown. The gist of the method: as §1
Another experiment deals with SPIB (Homo sapiens, UniProt Q01892 1-262). The settings on record: protein: recombinant; tags: N-terminal GST; dsDNA, one strand shown. The gist of the method: as §1
SPIB, sequence (Q01892 whole entry): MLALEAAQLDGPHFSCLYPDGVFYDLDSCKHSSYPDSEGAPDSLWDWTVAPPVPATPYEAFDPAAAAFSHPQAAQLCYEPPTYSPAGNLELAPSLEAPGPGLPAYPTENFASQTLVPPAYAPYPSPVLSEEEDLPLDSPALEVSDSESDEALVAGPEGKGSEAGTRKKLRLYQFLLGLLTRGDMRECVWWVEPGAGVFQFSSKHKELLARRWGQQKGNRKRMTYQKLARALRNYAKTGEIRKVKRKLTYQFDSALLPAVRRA
The target in the next experiment is T6, ELK3 (Homo sapiens, UniProt P41970 1-407).
T6 sequence: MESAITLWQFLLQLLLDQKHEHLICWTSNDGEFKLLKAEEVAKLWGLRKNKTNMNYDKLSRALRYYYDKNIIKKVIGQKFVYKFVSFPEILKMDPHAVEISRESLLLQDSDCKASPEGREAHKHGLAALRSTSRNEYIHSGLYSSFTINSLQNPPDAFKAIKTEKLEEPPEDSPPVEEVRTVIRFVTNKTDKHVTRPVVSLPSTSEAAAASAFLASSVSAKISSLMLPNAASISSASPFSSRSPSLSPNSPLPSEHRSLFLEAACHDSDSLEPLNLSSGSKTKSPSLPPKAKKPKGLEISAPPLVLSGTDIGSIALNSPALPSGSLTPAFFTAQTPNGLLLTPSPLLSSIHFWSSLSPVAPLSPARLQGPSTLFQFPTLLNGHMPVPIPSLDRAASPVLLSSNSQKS
The conditions noted are these: protein: recombinant; tags: N-terminal GST; dsDNA, one strand shown. The gist of the method:
as §1

A further experiment concerns the target T7, FEV (Homo sapiens, UniProt Q99581 1-238).
T7 sequence: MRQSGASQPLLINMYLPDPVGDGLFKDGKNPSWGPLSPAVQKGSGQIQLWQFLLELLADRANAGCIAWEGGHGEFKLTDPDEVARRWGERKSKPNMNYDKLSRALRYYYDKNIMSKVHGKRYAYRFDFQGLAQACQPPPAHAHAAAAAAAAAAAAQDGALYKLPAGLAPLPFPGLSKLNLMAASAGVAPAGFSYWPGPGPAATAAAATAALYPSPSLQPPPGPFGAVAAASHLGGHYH
The settings on record: protein: recombinant; tags: N-terminal GST; dsDNA, one strand shown. The gist of the method: as §1

In another experiment the target is ETV5 (Homo sapiens, UniProt P41161 1-510). The settings on record: protein: recombinant; tags: N-terminal GST; dsDNA, one strand shown. An outline of the steps: as §1
ETV5, sequence (P41161 whole entry): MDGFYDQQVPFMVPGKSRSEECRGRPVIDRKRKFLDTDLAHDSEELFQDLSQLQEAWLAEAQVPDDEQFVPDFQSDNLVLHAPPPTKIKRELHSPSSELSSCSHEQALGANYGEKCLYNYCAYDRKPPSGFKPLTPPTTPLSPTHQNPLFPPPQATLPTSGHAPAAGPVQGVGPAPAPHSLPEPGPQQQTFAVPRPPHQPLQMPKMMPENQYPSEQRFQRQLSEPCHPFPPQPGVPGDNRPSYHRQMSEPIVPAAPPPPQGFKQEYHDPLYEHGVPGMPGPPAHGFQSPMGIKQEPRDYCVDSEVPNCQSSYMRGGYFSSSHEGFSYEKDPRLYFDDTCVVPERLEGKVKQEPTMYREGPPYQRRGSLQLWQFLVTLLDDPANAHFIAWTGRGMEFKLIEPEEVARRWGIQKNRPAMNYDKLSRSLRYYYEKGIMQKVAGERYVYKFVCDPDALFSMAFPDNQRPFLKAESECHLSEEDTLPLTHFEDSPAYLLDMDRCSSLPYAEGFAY
For the next experiment, the target named is HSF1 (Homo sapiens, UniProt Q00613 1-529). The conditions noted are these: protein: recombinant; tags: N-terminal GST; chain copies: 3; dsDNA, one strand shown. The gist of the method:
as §1

Another experiment addresses T8, SPIC (Homo sapiens, UniProt Q8N5J4 1-248).
T8 sequence: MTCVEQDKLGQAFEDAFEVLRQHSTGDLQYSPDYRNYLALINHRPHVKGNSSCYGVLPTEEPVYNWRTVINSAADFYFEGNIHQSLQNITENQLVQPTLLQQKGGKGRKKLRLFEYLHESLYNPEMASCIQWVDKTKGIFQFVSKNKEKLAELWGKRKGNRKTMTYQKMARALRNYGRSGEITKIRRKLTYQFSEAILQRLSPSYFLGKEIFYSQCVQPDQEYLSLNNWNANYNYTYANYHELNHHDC
The conditions noted are these: protein: recombinant; tags: N-terminal GST; dsDNA, one strand shown. The gist of the method: as §1

In another experiment the target is ELF4 (Homo sapiens, UniProt Q99607 1-663). The conditions noted are these: protein: recombinant; tags: N-terminal GST; dsDNA, one strand shown. The gist of the method:
as §1

A further experiment has as its target T9, ELK4 (Homo sapiens, UniProt P28324-2 1-405).
T9 sequence: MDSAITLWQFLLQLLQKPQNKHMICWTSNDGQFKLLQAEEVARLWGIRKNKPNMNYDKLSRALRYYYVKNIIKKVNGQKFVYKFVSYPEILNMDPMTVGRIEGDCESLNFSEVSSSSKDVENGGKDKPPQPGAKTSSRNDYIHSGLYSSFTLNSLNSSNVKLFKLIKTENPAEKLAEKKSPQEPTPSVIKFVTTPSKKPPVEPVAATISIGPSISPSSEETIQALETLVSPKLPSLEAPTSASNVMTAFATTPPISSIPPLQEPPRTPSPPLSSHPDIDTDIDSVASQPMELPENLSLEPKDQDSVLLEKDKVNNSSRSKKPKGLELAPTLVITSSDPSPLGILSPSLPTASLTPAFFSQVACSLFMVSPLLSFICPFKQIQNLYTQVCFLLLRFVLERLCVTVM
The conditions noted are these: protein: recombinant; tags: N-terminal GST; dsDNA, one strand shown. An outline of the steps:
as §1

Another experiment addresses T10, ETV2 (Homo sapiens, UniProt O00321 1-342).
T10 sequence: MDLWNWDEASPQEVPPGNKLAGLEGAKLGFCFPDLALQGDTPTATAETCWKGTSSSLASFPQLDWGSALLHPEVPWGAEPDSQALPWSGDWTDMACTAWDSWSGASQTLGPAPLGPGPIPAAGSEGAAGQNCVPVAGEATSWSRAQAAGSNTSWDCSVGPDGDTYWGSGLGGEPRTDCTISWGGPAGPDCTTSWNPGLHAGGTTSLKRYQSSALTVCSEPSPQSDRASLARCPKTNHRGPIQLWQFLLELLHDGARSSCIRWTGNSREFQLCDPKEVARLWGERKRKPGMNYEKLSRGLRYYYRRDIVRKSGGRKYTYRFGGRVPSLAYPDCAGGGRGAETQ
The conditions noted are these: protein: recombinant; tags: N-terminal GST; dsDNA, one strand shown. An outline of the steps:
as §1

The next experiment has as its target T11, ELF3 (Homo sapiens, UniProt P78545 1-371).
T11 sequence: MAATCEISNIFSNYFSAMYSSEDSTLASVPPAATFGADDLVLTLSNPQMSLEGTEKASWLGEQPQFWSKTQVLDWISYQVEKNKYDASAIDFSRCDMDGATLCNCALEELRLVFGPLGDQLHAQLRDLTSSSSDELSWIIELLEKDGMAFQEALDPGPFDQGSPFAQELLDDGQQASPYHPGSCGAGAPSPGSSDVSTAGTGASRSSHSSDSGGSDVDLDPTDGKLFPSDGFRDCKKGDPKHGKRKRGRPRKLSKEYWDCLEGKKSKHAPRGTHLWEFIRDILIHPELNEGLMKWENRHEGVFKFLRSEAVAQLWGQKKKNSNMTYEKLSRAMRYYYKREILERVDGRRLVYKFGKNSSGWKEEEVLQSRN
The conditions noted are these: protein: recombinant; tags: N-terminal GST; dsDNA, one strand shown. An outline of the steps: as §1

Another experiment has as its target CRX (Homo sapiens, UniProt O43186 1-299). The settings on record: protein: recombinant; tags: N-terminal GST; dsDNA, one strand shown. The gist of the method: as §1
The target in the next experiment is ETV1 (Homo sapiens, UniProt P50549 1-477). The settings on record: protein: recombinant; tags: N-terminal GST; dsDNA, one strand shown. An outline of the steps:
as §1

ELF4, sequence (Q99607 whole entry): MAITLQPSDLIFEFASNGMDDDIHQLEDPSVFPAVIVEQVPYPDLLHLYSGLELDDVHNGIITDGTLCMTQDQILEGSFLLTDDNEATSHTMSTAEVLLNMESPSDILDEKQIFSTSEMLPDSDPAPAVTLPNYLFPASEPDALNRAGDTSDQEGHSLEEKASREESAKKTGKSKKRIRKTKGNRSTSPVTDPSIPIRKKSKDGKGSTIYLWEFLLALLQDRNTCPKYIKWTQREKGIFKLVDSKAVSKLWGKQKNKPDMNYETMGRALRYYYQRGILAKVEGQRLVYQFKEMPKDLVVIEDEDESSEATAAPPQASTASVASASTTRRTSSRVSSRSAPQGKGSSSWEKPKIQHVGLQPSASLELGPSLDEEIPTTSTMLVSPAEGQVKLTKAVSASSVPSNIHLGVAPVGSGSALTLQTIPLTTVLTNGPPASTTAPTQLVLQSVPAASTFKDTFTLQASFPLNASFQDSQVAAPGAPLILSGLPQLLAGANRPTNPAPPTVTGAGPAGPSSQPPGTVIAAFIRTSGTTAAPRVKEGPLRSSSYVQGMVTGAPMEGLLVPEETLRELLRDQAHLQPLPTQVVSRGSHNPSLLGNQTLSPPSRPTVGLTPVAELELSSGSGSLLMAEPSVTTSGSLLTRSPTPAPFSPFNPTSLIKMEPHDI
ELF1, sequence (P32519 whole entry): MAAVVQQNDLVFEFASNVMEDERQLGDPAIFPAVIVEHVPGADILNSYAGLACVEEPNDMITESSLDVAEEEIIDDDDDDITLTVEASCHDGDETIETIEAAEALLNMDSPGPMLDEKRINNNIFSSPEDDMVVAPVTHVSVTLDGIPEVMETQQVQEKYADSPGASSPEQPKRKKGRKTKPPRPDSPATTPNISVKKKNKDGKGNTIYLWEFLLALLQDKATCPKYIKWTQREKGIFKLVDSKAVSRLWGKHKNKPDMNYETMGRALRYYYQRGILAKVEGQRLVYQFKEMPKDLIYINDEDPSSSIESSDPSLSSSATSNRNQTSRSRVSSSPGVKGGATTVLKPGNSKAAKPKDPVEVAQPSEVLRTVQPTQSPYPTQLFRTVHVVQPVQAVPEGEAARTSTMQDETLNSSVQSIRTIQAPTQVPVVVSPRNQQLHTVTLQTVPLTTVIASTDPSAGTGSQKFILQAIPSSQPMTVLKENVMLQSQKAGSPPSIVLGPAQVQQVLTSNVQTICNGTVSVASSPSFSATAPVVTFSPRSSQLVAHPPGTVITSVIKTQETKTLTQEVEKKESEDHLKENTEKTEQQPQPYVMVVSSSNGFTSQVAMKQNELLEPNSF
ETV1, sequence (P50549 whole entry): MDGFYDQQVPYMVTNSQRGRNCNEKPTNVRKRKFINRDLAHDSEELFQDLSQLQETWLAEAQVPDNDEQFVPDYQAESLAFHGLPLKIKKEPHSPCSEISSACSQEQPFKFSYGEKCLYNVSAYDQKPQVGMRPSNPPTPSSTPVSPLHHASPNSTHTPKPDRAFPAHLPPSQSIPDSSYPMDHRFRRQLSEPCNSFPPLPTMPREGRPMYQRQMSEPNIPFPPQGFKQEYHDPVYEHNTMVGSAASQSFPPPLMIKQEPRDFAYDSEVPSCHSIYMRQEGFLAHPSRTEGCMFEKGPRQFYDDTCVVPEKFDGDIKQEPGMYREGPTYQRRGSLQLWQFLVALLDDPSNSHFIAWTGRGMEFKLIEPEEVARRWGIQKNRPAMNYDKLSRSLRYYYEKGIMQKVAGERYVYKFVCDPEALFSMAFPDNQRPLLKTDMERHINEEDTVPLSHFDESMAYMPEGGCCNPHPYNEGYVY
HSF1, sequence (Q00613 whole entry): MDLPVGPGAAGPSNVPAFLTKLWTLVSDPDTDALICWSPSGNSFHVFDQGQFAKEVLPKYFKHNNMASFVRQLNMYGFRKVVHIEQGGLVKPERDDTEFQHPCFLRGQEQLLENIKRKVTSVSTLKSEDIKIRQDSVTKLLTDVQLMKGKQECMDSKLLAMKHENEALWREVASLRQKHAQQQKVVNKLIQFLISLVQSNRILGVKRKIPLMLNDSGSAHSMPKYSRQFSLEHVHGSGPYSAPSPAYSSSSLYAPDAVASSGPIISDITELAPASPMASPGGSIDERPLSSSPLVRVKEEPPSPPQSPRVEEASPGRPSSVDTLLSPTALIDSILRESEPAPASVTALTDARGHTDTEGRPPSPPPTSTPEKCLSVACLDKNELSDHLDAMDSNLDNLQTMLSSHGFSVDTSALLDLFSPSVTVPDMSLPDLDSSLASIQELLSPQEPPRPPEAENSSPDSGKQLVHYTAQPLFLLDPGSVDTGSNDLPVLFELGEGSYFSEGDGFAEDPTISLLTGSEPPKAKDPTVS
CRX, sequence (O43186 whole entry): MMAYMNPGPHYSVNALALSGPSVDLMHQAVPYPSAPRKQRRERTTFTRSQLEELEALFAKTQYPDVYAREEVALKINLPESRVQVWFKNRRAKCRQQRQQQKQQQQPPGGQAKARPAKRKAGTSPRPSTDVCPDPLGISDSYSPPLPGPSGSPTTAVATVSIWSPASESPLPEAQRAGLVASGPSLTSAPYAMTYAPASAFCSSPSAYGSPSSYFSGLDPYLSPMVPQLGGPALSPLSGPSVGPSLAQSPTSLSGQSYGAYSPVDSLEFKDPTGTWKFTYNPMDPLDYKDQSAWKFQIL

As to TCCTTA, the binding signal is 1.6 fold enrichment (6-mer frequency, TF over GST control) with FLI1; 1.38 fold enrichment (6-mer frequency, TF over GST control) with ELK1; 1.57 fold enrichment (6-mer frequency, TF over GST control) with GABPA; 1.55 fold enrichment (6-mer frequency, TF over GST control) with ERG; 1.66 fold enrichment (6-mer frequency, TF over GST control) with ELF1; 1.71 fold enrichment (6-mer frequency, TF over GST control) in the experiment with EHF. In addition, the binding signal in the experiment with SPI1 was 1.78 fold enrichment (6-mer frequency, TF over GST control); with SPIB, 1.7 fold enrichment (6-mer frequency, TF over GST control); with ELK3, 1.4 fold enrichment (6-mer frequency, TF over GST control); with FEV, 1.48 fold enrichment (6-mer frequency, TF over GST control); with ETV5 it was 1.52 fold enrichment (6-mer frequency, TF over GST control); with HSF1 it was 1.54 fold enrichment (6-mer frequency, TF over GST control). In addition, the binding signal with SPIC was 1.66 fold enrichment (6-mer frequency, TF over GST control); with ELF4, 1.56 fold enrichment (6-mer frequency, TF over GST control); with ELK4, 1.41 fold enrichment (6-mer frequency, TF over GST control); with ETV2, 1.59 fold enrichment (6-mer frequency, TF over GST control); with ELF3 it was 1.43 fold enrichment (6-mer frequency, TF over GST control); with CRX it was 1.83 fold enrichment (6-mer frequency, TF over GST control). Moreover, the binding signal with ETV1 is 1.56 fold enrichment (6-mer frequency, TF over GST control).
